# Screening data deposited in PubChem by National Center for Advancing Translational Sciences (NCATS).
# A selection: hits, their analogues and other compounds. The true share with any hit is near 2.4%.
# AmpC det inh: Promiscuous and Specific Inhibitors of AmpC Beta-Lactamase (assay with detergent); 71,000 compounds, 0.09% hits; Potency, µM (highest dose often 28.7 µM), for the others: at the highest dose activity change, negative = inhibition; purified AmpC, nitrocefin hydrolysis with detergent; P00811; active = well fitted curve in the direction sought with a large enough effect; inconclusive = small, poorly fitted or top-dose-only effect; note: % is set by controls: 0 for no effect and ±100 for the full control effect
# Target sequence (P00811 whole entry, looked up): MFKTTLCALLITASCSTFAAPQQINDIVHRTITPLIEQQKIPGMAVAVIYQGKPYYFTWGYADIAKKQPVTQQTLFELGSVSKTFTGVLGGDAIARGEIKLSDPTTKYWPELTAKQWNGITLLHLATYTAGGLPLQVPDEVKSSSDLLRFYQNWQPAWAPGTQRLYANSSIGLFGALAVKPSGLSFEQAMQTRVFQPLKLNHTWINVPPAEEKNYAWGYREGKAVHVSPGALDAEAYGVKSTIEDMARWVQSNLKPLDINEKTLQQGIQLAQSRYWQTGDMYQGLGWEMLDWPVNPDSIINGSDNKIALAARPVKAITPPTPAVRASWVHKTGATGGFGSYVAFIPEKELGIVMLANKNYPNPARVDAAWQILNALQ
#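 E. coli AmpC (5.3 nM) in 20 mM phosphate pH 7.0 with 0.01% Triton X-100, preincubated 15 min RT with compound; nitrocefin (2 uL of 800 uM stock) hydrolysis followed by 480 nm absorbance every 20 s over 4 min.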
# Prx2 Sm inh: Schistosoma Mansoni Peroxiredoxins (Prx2); Potency, µM; Schistosoma mansoni peroxiredoxin 2 (Prx2); AID 448, 2006; 65,000 compounds, 0.07% hits; S. mansoni Prx2 activity coupled to TGR/GSH (TGR is thioredoxin glutathione reductase), NADPH fluorescence loss, qHTS
#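 Coupled assay in which S. mansoni TGR passes NADPH reducing equivalents via glutathione to Prx2, which reduces H2O2. Compounds were preincubated 15 min at room temperature with 25 nM TGR/50 nM Prx2 mix. Kinetic NADPH fluorescence loss (ex 365/em 450 nm) was monitored.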
# Anthrax LT inh: qHTS Assay for Anthrax Lethal Toxin Internalization | Cells, anthrax lethal toxin internalization, FRET ratio (460/530) | Potency, µM (doses to about 40 µM), for the others: top-dose activity change, negative = inhibition, hits mostly inhibitors | 70,000 compounds, 0.67% hits; note: % is set by controls: 0 for no effect and ±100 for the full control effect; nearly all actives have a fitted effect of over 50% in size
# AmpC inh no det: Promiscuous and Specific Inhibitors of AmpC Beta-Lactamase (assay without detergent) | 71,000 compounds, 1.8% hits | Potency, µM (top dose mostly 28.7 µM), for the others: top-dose activity change, negative = inhibition | AmpC nitrocefin hydrolysis, absorbance 480 nm, no detergent | P00811; note: % of control where 0% means no effect
#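 AmpC in 20 mM phosphate buffer pH 7.0 was preincubated 15 min at room temperature with compounds. Nitrocefin (800 uM stock) was then added and hydrolysis followed at 480 nm every 20 s for 4 min.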
# * = called active by the depositor; ? = inconclusive; . = not tested or not shown; [ ] = dose if it differs, or a comment. Unless noted, calls come from the whole dose curve. Potency is the fitted concentration of half-maximal effect.
SMILES,AmpC det inh,Prx2 Sm inh,Anthrax LT inh,AmpC inh no det
CCc1ccc(NC(=O)NCCN2CCc3ccccc3C2)cc1,-2%,>57,-22%,13%
COc1ccc(-n2c(Cc3cc(=O)[nH]c(=O)[nH]3)nnc2SCc2ccccc2)cc1,10%,>57,3%,4µM*[single pt active]
Cn1c(O)c(/C=N/c2ccccn2)c(=O)n(C)c1=O,-2%,>57,16%,7%
CCn1cc(C(=O)N2CC(C)CC(C)C2)c(=O)c2cc(S(=O)(=O)N(C)C)ccc21 (stereo not drawn),7%,>57,-14%,68%
Nc1nc2n(n1)C(c1ccco1)CC(c1ccc(F)cc1)N2 (stereo not drawn),13%,>57,-3%,33%
O=C(Nc1ccc(CN2CCOCC2)cc1)c1ccc(-c2ccc(Br)cc2)o1,-6%,>57,13µM*,120%
O=C(NCCO)c1ccc2[nH]c3c(c2c1)CCCC3,5%,.,-13%,2%
Cc1ccc2c(c1)NC(=O)C(CC(=O)NCc1cccnc1)O2 (stereo not drawn),10%,>57,-25%,4µM*[single pt active]
O=C(O)c1cccc2cccc(-c3cccc4cccc(C(=O)O)c34)c12,-12%[5.75 µM],>57,-11%[8 µM],-16%[5.75 µM]
CCSc1ccccc1C(=O)Nc1cccc(OC)c1,-6%,>57,-23%,-6%
COc1cc2c(=O)n(CC3CCCO3)c(=O)n(CC(=O)Nc3ccc(F)cc3F)c2cc1OC (stereo not drawn),16%,>57,10%,4µM*[single pt active]
COc1ccccc1S(=O)(=O)Cc1ccc(C(=O)NCCN(C)C)o1,5%,>57,-13%,-2%
O=C1c2ccccc2C(O)N1c1ccc(Cl)cc1 (stereo not drawn),7%,>57,-14%,-8%
CC(=O)Nc1ccc(C(=O)CCl)cc1,9%,.,13µM*,-9%
CS(=O)(=O)Nc1cccc(-c2nc(Nc3ccc(F)cc3)c3ccccc3n2)c1,18%,>57,10µM*,5%
CCCOc1cccc(C(=O)Nc2cccc(NC(=O)c3ccco3)c2)c1,4%,.,5µM*,-14%
CC1C(c2ccccc2)N(C)CCC12NC(=O)NC2=O (stereo not drawn),-3%,>57,6%,7%
Cc1cc(-c2ccc(N=Nc3cc(S(=O)(=O)O)c4ccccc4c3N)c(C)c2)ccc1N=Nc1cc(S(=O)(=O)O)c2ccccc2c1N,13µM*,.,?,5µM*
CC(C)CN(CC(C)C)c1nnc(N)s1,26%,>57,0%,4µM*[single pt active]
CCCCCC[C@H]1C(=O)O[C@@H](C)[C@H](NC(=O)c2cccc(NC=O)c2O)C(=O)O[C@@H](C)[C@@H]1OC(=O)CC(C)C,-3%,>57,?,4%
O=S(=O)(NCCc1ccccc1F)c1cccc(S(=O)(=O)N2CCOCC2)c1,7%,>57,-9%,3%
COc1ccc(S(=O)(=O)n2nc(OC(=O)c3ccc(C)cc3)cc2N)cc1,-2%,>57,-12%,13µM*
COc1ccccc1OCCCCNC(C)(C)C,7%,>57,-16%,-8%
COCCNc1nc(C)nc2c1nc(-c1ccccc1)n2CCN1CCCC1,11%,.,2%,-9%
COc1ccccc1CN(Cc1cc2c(C)ccc(C)c2[nH]c1=O)Cc1nnnn1Cc1ccco1,-3%,>57,16µM*,58%
SMILES,AmpC det inh,Prx2 Sm inh,Anthrax LT inh,AmpC inh no det
Cn1c(C(=O)NCCc2c[nH]c3ccccc23)cc2sccc21,12%,>57,?,-6%
CC(C)(C)NC(=O)C1CCCN(S(=O)(=O)c2cccc3cccnc23)C1 (stereo not drawn),12%,>57,-6%,4µM*[single pt active]
CC1=C(C(=O)OC(C)C)C(c2cccs2)n2ncnc2N1 (stereo not drawn),13%,>57,?,4µM*[single pt active]
C=CCC(C#Cc1ccccc1)N(C)C (stereo not drawn),2%,>57,-15%,14%
CCN1CCN(Cc2ccc(NC(=O)Nc3ccccc3OC)cc2)CC1,19%,>57,?,4µM*[single pt active]
CC(C)(C)NC(=O)c1cccc(NC(=O)c2ccc(NC(=O)c3ccco3)cc2)c1,-2%,>57,?,4%
C=CCNC(=O)C1CC(c2cccc(OC)c2)=NO1 (stereo not drawn),-4%,>57,16%,-1%
COc1ccc(OCCSc2ncnc3nc[nH]c23)cc1,11%,>57,-7%,4µM*[single pt active]
O=C(Nc1ccc2c(c1)OCO2)C1COc2ccccc2O1 (stereo not drawn),-2%,.,-13%,-10%
Cc1noc(C)c1CSCC(=O)OCC(=O)N1CC(=O)Nc2ccccc21,-1%,>57,0%,1%
COc1ccc(OC)c(CNC(=O)COc2cc(=O)n(C)c3ccccc23)c1,-4%,>57,6%,63%
Cc1ccc(OCC(=O)Nc2ccc(S(=O)(=O)Nc3onc(C)c3C)cc2)cc1,-2%,>57,0%,2%
O=C(NCC1CCCO1)c1cc(-c2ccccc2)on1 (stereo not drawn),-5%,>57,9%,-7%
Cc1ccc2nc(NC(=O)c3cccs3)sc2c1,-5%,>57,?,?
C[C@H]1[C@H](NC(=O)/C(=N/OC(C)(C)C(=O)O)c2csc(N)n2)C(=O)N1S(=O)(=O)O (stereo in doubt),0.002µM*,>57,-3%[3.58 µM],0.00079µM*
COc1cccc(OCc2nc3ccccc3[nH]2)c1,12%,>57,-22%,4µM*[single pt active]
O=C(CCc1nc2ccccc2[nH]1)NC1CCCCC1,4%,>57,-15%,4µM*[single pt active]
O=C(NCc1ccc2c(c1)OCO2)c1ccc2c(=O)n(C3CCCC3)c(=O)[nH]c2c1,-2%,>57,?,7.9µM*
CCSC1(SCC)N=C(N)C2(C#N)C(c3ccc(OC)c(OC)c3OC)C12C#N (stereo not drawn),-4%,>57,10µM*,39%
O=C(NCc1ccc2c(c1)OCO2)C1CCCN(S(=O)(=O)c2cccnc2)C1 (stereo not drawn),12%,>57,-11%,4µM*[single pt active]
Cc1cc(NC(=O)c2noc3c2CCc2ccccc2-3)no1,9%,>57,-1%,4µM*[single pt active]
COc1ccc(C2CC(=O)N3CN(c4ccc(C)c(Cl)c4)CSC3=C2C#N)cc1OC (stereo not drawn),5%,>57,6.3µM*,6%
O=c1c(-c2ccc3c(c2)OCCO3)coc2c(CN3CCOCC3)c(O)ccc12,12%,>57,-18%,4%
O=C1CCc2cc(S(=O)(=O)NC(Cc3ccccc3)C(=O)NC3CCCCC3)ccc2N1 (stereo not drawn),11%,>57,16%,4µM*[single pt active]
CCOC(=O)C1Cn2c(nc3c(c2=O)C(C)(C)Cc2ccccc2-3)S1 (stereo not drawn),10%,.,10µM*,85%
SMILES,AmpC det inh,Prx2 Sm inh,Anthrax LT inh,AmpC inh no det
O=C(CSc1nc(-c2ccccc2Cl)ns1)NCc1ccco1,9%,>57,?,-18%
NC(=O)CI,-12%,?,0%,13µM*
CCOC(=O)C1=C(N)Oc2cc(C)oc(=O)c2C1c1cccnc1 (stereo not drawn),13%,>57,.,3%
CN1CCN(c2cc3c(c4c2[nH]c2ccccc24)C(=O)CC(C)(C)C3)CC1,12%,>57,?,3.2µM*[single pt active]
CC(=O)c1ccccc1OC(=O)c1ccco1,-1%,>57,8%,5%
O=C(CN1CCN(c2ccccc2)CC1)Nc1nnc(-c2ccccc2)s1,-2%,>57,-1%,-8%
Cc1cc(=O)n2[nH]c(-c3ccccc3Cl)cc2n1,13%,>57,-8%,-13%
O=C1c2ccccc2C(Nc2ccc(S(=O)(=O)N3CCOCC3)cc2)N1c1cccnc1 (stereo not drawn),10%,>57,?,4µM*[single pt active]
